# Data: PubChem BioAssay (NCATS)
# Records with an inconclusive call do not appear. Active and inactive are the calls of the source. The call rests on the fitted dose curve; in most records, active means well fitted inhibition curve with a large enough effect; inconclusive means small, poorly fitted or top-dose-only effect; inactive means flat fitted curve, though single readings scatter.
# Assay: High Content Imaging Cell-Based qHTS for Inhibitors of the mTORC1 Signaling Pathway in MEF (Tsc2-/-, p53-/-) Cells (AID 2666);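 further: percent of cells scored positive for phospho-rpS6 Ser235/236 immunostaining by imaging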
# Settings: series mostly up to 38.3 µM
# Excerpt: NIH Molecular Libraries Probe Production Centers Network [MLPCN]
# NIH Chemical Genomics Center [NCGC]
# Assay Submitter (PI): Blenis, John; Hoffman, Greg; Harvard University
# NCGC Assay Overview: Thee mammalian target of rapamycin (mTOR) is an intracellular serine/threonine kinase Aberrant regulation of mTOR signaling plays a causative role in a number of human diseases, including cancer, benign tumors such as lymphangioleiomyomatosis (LAM) and Tuberous Sclerosis Complex (TSC), and metabolic diseases such as diabetes and obesity. This project aims to identify inhibitors of ribosomal protein S6 (rpS6) phosphorylation. The phosphorylation of rpS6 is a key event downstream of mTOR activation. The assay uses a phospho-specific antibody of phospho-rpS6 to detect inhibitors of mTOR activation. Mutations in the Tsc1 and Tsc2 genes are the underlying genetic lesions responsible for TSC, causing constitutive activation of the mTORC1 pathway and leading to profound effects on cell metabolism. Aberrant metabolism in cancer has recently received significant attention as a target to develop therapeutic agents in the treatment of cancer1. As Tsc2-/- cells have lost the ability to respond to energy and growth factor deprivation, these cells are unable to properly down regulate cellular biosynthetic processes in response to metabolic stress, and are thus extremely sensitive to glucose deprivation-induced death.2 A central goal of this project is to explore the unique cell survival and metabolic properties of cells with Tsc1 or Tsc2 by screening for compounds that selectively target the Tsc2-/- MEFs by screening both Tsc2-/- and WT MEF cell lines. We hope to better understand these aspects of TSC physiology in order to exploit them for therapeutic benefit.
# NCGC IN Cell Assay Protocol:
# For quantitative high throughput analysis of mTORC1 signaling, we developed a cell-based assay for immuno-fluorescence based detection of rpS6 phosphorylation on the Acumen Explorer that will be used a platform for the primary small molecule screen. Mouse embryonic fibroblasts (MEFs) are cultured in 1536-well plates using DMEM + 10% FBS. Twenty-four hrs after plating, test compounds (solubilized in DMSO) are delivered and incubated with the cells for 24 hrs at 37 degree Celsius. Following the incubation, media with compound is aspirated and the cells are fixed in 4% paraformaldehyde (PFA) containing PBS + 0.2% TX-100. Next, PFA is aspirated, cells are washed two times with PBS plus 0.2% TX-100 and the cells are blocked for 1 hr at room temperature (blocking buffer: LiCOR Blocking Buffer plus 0.2% TX-100). This is followed by aspiration and staining with Alexa-488 conjugated-phospho-rpS6 Ser235/236 antibody for 2 hours at room temperature (Cell Signaling Technology # 4803, 1:50 dilution in blocking buffer). Cells are washed two times with PBS plus 0.2% TX-100, and stained with 10 uM propidium iodide (PI) for 20-25 minutes for cell number measurement (1:500 dilution of Hoescht staining is also added for IN Cell imaging). Active wells which are selected (based on Acumen results) are imaged on the IN Cell 1000 (GE Healthcare) using the D360/40X and HQ480/40X excitation filters for the Hoechst and Alexa-488 cytoplasmic stains, respectively. The fluorescence emission filters used were HQ460/40M and HQ535/50M for the Hoechst and Alexa-488 cytoplasmic stains, respectively. The normalized phospho-S6 staining is calculated as the ratio of […] for the single concentration rapamycin control ([…] nM) and DMSO columns. […] Inhibition of the pathway is defined based on the normalized phospho-S6 intensity in rapamycin treated cells. Each treatment is reported as the % positive cells in the well, where thresholds are defined by selecting wells with the highest and lowest signal and differentiating between the % non-active and % active populations. […]
row,SMILES,outcome
1,Brc1c(NC2=NCCN2)ccc2nccnc12,inactive
2,CN(C)[C@@H]1C(=O)C(C(N)=O)=C(O)[C@@]2(O)C(=O)C3=C(O)c4c(O)ccc(Cl)c4[C@@H](O)[C@H]3C[C@@H]12,inactive
3,CC(C(=O)O)c1ccc(CC2CCCC2=O)cc1 (stereo not given),inactive
4,COC(=O)C1=C(C)NC(C)=C(C(=O)OC(C)(C)CN(C)CCC(c2ccccc2)c2ccccc2)C1c1cccc([N+](=O)[O-])c1 (stereo not given),inactive
5,NC(=O)c1ncn([C@@H]2O[C@H](CO)[C@@H](O)[C@H]2O)c1O,inactive
6,C[C@H](CS)C(=O)N1CCC[C@H]1C(=O)O,inactive
7,CCn1ccnc1CC1COc2ccccc2O1 (stereo not given),inactive
8,Nc1ncn([C@@H]2O[C@H](CO)[C@@H](O)[C@H]2O)c(=O)n1,inactive
9,CN/C(=C\[N+](=O)[O-])NCCSCc1ccc(CN(C)C)o1,inactive
10,Cc1ccc(/C(=C\CN2CCCC2)c2ccccn2)cc1,inactive
11,O=C(O)CN(CCN(CC(=O)O)CC(=O)O)CCN(CC(=O)O)CC(=O)O,inactive
12,CCOC(=O)C1=C(C)NC(C)=C(C(=O)OC)C1c1cccc([N+](=O)[O-])c1 (stereo not given),inactive
13,CSc1ccc(C(=O)c2[nH]c(=O)[nH]c2C)cc1,inactive
14,CCCN(CCC)CCc1cccc2c1CC(=O)N2,inactive
15,C[C@]12CCC(=O)C=C1CC[C@@H]1[C@@H]2C(=O)C[C@@]2(C)[C@H]1CC[C@]2(O)C(=O)CO,inactive
16,Cc1ccc(S(=O)(=O)NC(=O)NN2CCCCCC2)cc1,inactive
17,Cc1cc(C)c(/C=C2\C(=O)Nc3ccccc32)[nH]1,inactive
18,CCN(Cc1ccncc1)C(=O)C(CO)c1ccccc1 (stereo not given),inactive
19,OCCN1CCN(CCCN2c3ccccc3C=Cc3ccccc32)CC1,inactive
20,CCCCNc1ccc(C(=O)OCCN(C)C)cc1,inactive

row,SMILES,outcome
1,CCn1nc(C(=O)O)c(=O)c2cc3c(cc21)OCO3,inactive
2,CN1CCN(CC(=O)N2c3ccccc3C(=O)Nc3cccnc32)CC1,inactive
3,CCOC(=O)C1=C(C)NC(C)=C(C(=O)OC)C1c1cccc(Cl)c1Cl (stereo not given),inactive
4,CN(C)CCOC(=O)COc1ccc(Cl)cc1,inactive
5,FC(F)(F)c1ccccc1-n1ccnc1,inactive
6,CCN(CC)CCOCCOC(=O)C1(c2ccccc2)CCCC1,inactive
7,CC(=O)OC(C)C[N+](C)(C)C (stereo not given),inactive
8,CN(C)CCCN1c2ccccc2Sc2ccc(C(F)(F)F)cc21,inactive
9,COc1cc(C(=O)OCCCN2CCCN(CCCOC(=O)c3cc(OC)c(OC)c(OC)c3)CC2)cc(OC)c1OC,inactive
10,O=C(O)CP(=O)(O)O,inactive
11,C=CCc1ccccc1OCC(O)CNC(C)C (stereo not given),inactive
12,CC(C)(C)NCC(O)c1cc(O)cc(O)c1 (stereo not given),inactive
13,O=C(CCCN1CCC(O)(c2cccc(C(F)(F)F)c2)CC1)c1ccc(F)cc1,inactive
14,CN(C)CC/C=C1\c2ccccc2COc2ccccc21,inactive
15,COCCCC/C(=N\OCCN)c1ccc(C(F)(F)F)cc1,inactive
16,NC(N)=NC(=O)Cc1c(Cl)cccc1Cl,inactive
17,CCCOc1ccccc1-c1nc2n[nH]nc2c(=O)[nH]1,inactive
18,NC(Cc1ccc(Cl)cc1)C(=O)O (stereo not given),inactive
19,NC/C=C/C(=O)O,inactive
20,NC(=O)c1cn(Cc2c(F)cccc2F)nn1,inactive
